Source: PubChem (National Center for Advancing Translational Sciences (NCATS))
This is a sample that favours compounds with a hit; in the whole collection about 21% have one here.
Cycloheximide cs – Cycloheximide Counterscreen for Small Molecule Inhibitors of Shiga Toxin; 300,000 tested, 12% active; max response, %; AID 2314, 2010; cell reporter, cycloheximide protein synthesis inhibition counterscreen; in the data active = max response mostly above about 13%, no sharp cut-off; inactive = mostly below about 14%; note: read at 38.3 µM for the half of the compounds with a filed dose; 0% is about no effect
Pf growth 96h – Primary qHTS for delayed death inhibitors of the malarial parasite plastid, 96 hour incubation; P. falciparum luciferase reporter growth, 96 h; Potency, µM (titrated, usually from 28.7 µM), for the others: at the top dose activity change, negative = inhibition, actives largely listed as inhibitors; 320,000 tested, 6.9% active; active = well fitted inhibition curve with a large enough effect; inconclusive = small, poorly fitted or top-dose-only effect, or another doubt; inactive = no such curve, though single readings can be large or run the other way; note: potency is the fitted concentration of half-maximal effect; % is set by controls: 0 for no effect and ±100 for the full control effect
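Parasite growth measured via integrated firefly luciferase reporter in P. falciparum. Infected erythrocytes at 2% hematocrit, 0.05% parasitemia final were treated 96 hours at 37 C under 5% CO2, and luminescence was read.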
Shiga toxin inh – A qHTS for Small Molecule Inhibitors of Shiga Toxin; AID 2315, 2010; Vero cells, Shiga toxin protein synthesis inhibition reporter; 290,000 tested, 9.2% active; inhibition, % at 38.7 µM; in the data active = inhibition mostly above about 28%, no sharp cut-off; inactive = mostly below about 43%; note: 0% is about no effect
NS1 inh – qHTS Assay for Inhibitors of Influenza NS1 Protein Function. 270,000 tested, 0.4% active. AID 2326, 2010. Potency, µM (top dose mostly 46.1 µM), for the others: at the top dose activity, positive = more growth; note: potency is the fitted concentration of half-maximal effect; actives are rising curves; nearly all actives have a fitted effect of over 50% in size
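OD600 was taken as the measure of yeast growth restored by compound in an NS1-expressing S. cerevisiae strain. Cells had been washed out of glucose medium and diluted 1:100 into galactose -URA medium, pH 6.0.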
SARS PLP yeast – qHTS of Yeast-based Assay for SARS-CoV PLP; S. cerevisiae expressing SARS-CoV PLpro, growth rescue; 330,000 tested, 0.19% active; Potency, µM (highest dose often 32.9 µM), without a hit: at the highest dose activity, positive = growth rescue, most hits filed as activators; note: potency is the fitted concentration of half-maximal effect; 0% is about no effect; nearly all actives have a fitted effect of over 55% in size
Pf growth 48h – Primary qHTS for delayed death inhibitors of the malarial parasite plastid, 48 hour incubation | P. falciparum luciferase growth in erythrocytes, 48 h | 310,000 tested, 5.9% active | Potency, µM (titrated, usually from 28.7 µM), inactives show at the highest dose activity change, negative = inhibition, hits mostly inhibitors | AID 504832, 2011; active = well fitted inhibition curve with a large enough effect; inconclusive = small, poorly fitted or top-dose-only effect, or another doubt; inactive = no such curve, though single readings can be large or run the other way; note: potency is the fitted concentration of half-maximal effect; % is set by controls: 0 for no effect and ±100 for the full control effect
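Luciferase-expressing parasites in RBCs, 2% Hct / 0.1% parasitemia final; RPMI 1640 + 0.5% Albumax; 37 C, 5% CO2, one generation; luminescence read-out, lower signal = inhibition.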
Numbers without * were called inactive; i = inactive; ? = inconclusive; . = no result shown; + = active, no number. Unless noted, calls come from the whole dose curve.

SMILES | Cycloheximide cs | Pf growth 96h | Shiga toxin inh | NS1 inh | SARS PLP yeast | Pf growth 48h
CCn1ccnc1CN(C)C(=O)C1CCC(=O)N(CCc2cccc(F)c2)C1 (stereo unspecified) | -2 | 41% | -28 | 0% | ? | 17%
Cc1ccc(S(=O)(=O)N2CCC(C(=O)OCC(=O)N3CCCC3=O)CC2)cc1C | . | 27% | . | . | 3% | -2%
COc1ccccc1N1CCN(CCCCN2C(=O)C3CCCCN3C2=O)CC1 (stereo unspecified) | -1 | 8.3µM* | . | -5% | 1% | -6%
COc1ccc(-n2ccnc2SCC(=O)NO)cc1 | -5 | ? | -3 | . | 1% | 1.3µM*
O=C(NC1CCCCC1)c1nn2c(C(F)(F)F)cc(-c3ccco3)nc2c1Br | -2 | -10% | 1 | 1% | 6% | 16%
Cc1cc(C)nc(NC(=S)NC(=O)c2ccccc2)n1 | 2 | 0.93µM* | 18 | 23% | 2% | 15%
CC(=O)c1c(C)[nH]c(C(=O)COC(=O)c2ccc(C)s2)c1C | . | . | . | . | 0% | .
Cc1nc(C(F)(F)F)ccc1C(=O)Nc1ccc2ccccc2n1 | 21* | ? | 49* | -2% | -1% | 31%
COc1ccccc1CP(=O)(c1ccccc1)c1ccccc1 | -1 | 8% | 2 | -2% | -11% | -2%
CCOC(=O)CCN(c1ccccc1)S(=O)(=O)c1ccc(-c2ccc(=O)[nH]n2)s1 | -5 | ? | -12 | 2% | 7% | -20%
CC1(C)Cc2cccc(OCC(=O)Nc3cccnc3Cl)c2O1 | -3 | -31% | -12 | -19% | -6% | .
O=C(NC1CC1)c1ccc2snnc2c1 | -2 | -3% | 17 | 3% | 1% | 14%
O=C(COC(=O)c1cccs1)NCCC1=CCCCC1 | 14* | 0% | 15 | -2% | 26% | 29%
COc1ccc(NC(=O)COc2ccccc2C(=O)NCC(c2ccccc2)N(C)C)cc1Cl (stereo unspecified) | -4 | 13µM* | 5 | -3% | 10% | ?
CC1=C(C(=O)Nc2ccccc2)C(c2cccnc2)n2ncnc2N1 (stereo unspecified) | -1 | ? | -10 | 7% | 0% | 8%
COc1cc(OC)cc(C(=O)Nc2ccn(C)n2)c1 | . | 10% | . | . | -4% | 20%
Cc1ccc(CC(=O)NCc2ccc3c(c2)OCO3)cc1 | 22 | 11% | 34 | -5% | . | 11%
Cc1ccc(CNC(=O)c2ccc(N3CCC4(CC3)CC(c3cccc(Br)c3)=NO4)c(NC(=O)c3ccccc3)c2)cc1 | . | ? | . | . | 1% | 9.3µM*
O=C1S/C(=C\c2ccc(N3CCOCC3)o2)C(=O)N1Cc1c(F)cccc1Cl | -2 | 12µM* | -9 | -22% | -4% | ?
COC(=O)CCc1ccc(O)cc1 | -2 | 32% | -5 | -10% | -3% | 23%
O=C(Nc1ccccc1)c1cc2ccc3ccccc3c2s1 | 47* | -8% | 92* | -10% | -4% | -3%
COc1ccc(C(c2nnnn2C2CCCC2)N2CCc3ccccc3C2)cc1OC (stereo unspecified) | -3 | 35% | 18 | -32% | -7% | 3.7µM*
c1cncc(CSc2ccc(-c3ccc4c(c3)OCO4)nn2)c1 | 57* | 0% | 99* | . | -15% | 336%
Cc1ccc(C(=O)Nc2nnc(Cc3ccccc3)s2)cc1 | 2 | 0% | -3 | 3% | 0% | 8%
CCOC(=O)Cc1ccc(NC(=O)c2cccc([N+](=O)[O-])c2)cc1 | 21* | 9% | 62* | -1% | -1% | 10%
SMILES | Cycloheximide cs | Pf growth 96h | Shiga toxin inh | NS1 inh | SARS PLP yeast | Pf growth 48h
Cc1cc(Nc2ccc(Cl)cc2)nc(NCc2ccccc2)n1 | -6 | 0.52µM* | -2 | -25% | -10% | 0.93µM*
Cc1ccc(C=Nc2ccccc2C(N)=O)o1 | 61* | 202% | 61* | ? | -24% | 155%
CCNc1oc(-c2ccccc2F)nc1S(=O)(=O)c1ccccc1 | 13 | ? | -12 | 5% | 0% | -3%
CC(NC(=O)c1ccccc1)C(=O)N/N=C/c1ccc(O)cc1 (stereo unspecified) | 2 | ? | 9 | . | 1% | -14%
c1coc(CNc2nc(-c3cccs3)cs2)c1 | 33* | 4% | 90* | . | -5% | ?
O=C(O)CN1C(=O)/C(=C\c2cn(CC(=O)N3CCOCC3)c3ccccc23)SC1=S | 11 | ? | -2 | . | 0% | 17%
Oc1ccc(-c2csc(Nc3cccc4ccccc34)n2)cc1O | 8 | -98% | 11 | -62% | -2% | ?
OCCOc1ccc(C2=NCCO2)cc1 | 15* | 7% | 58 | -1% | 6% | 14%
O=C(c1cn(Cc2ccccc2)nc1-c1cccnc1)N1CCN(Cc2ccccc2)CC1 | . | ? | . | . | -2% | ?
CCC1C(=O)n2nc(-c3ccccc3)cc2N=C1C (stereo unspecified) | 40* | ? | + | -3% | -29% | ?
C/C=C(\C)C(=O)N[C@@H](c1ccccc1)[C@@H](O)C(=O)O[C@H]1C[C@@]2(O)[C@@H](OC(=O)c3ccccc3)C3[C@](C)(C(=O)[C@H](OC(C)=O)C(=C1C)C2(C)C)[C@H](O)C[C@H]1OC[C@@]31OC(C)=O (stereo partly specified) | 3 | ? | -4 | 3% | -7% | ?
C[C@H](NC(=O)c1ccc(C(C)(C)C)cc1)C(=O)N1CCOCC1 | . | . | . | . | 1% | .
COc1cc(C(=O)OCC(=O)c2c[nH]c3ccccc23)ccc1OCC(=O)N1CCOCC1 | -3 | ? | -12 | 3% | 2% | ?
CC(C)=CCC/C(C)=C/CCC(C)NCCN1CCNCC1 (stereo unspecified) | -4 | ? | -6 | 4% | 0% | 13µM*
CCN(C[C@H]1N[C@@](C)(C(=O)OC)[C@H]2C(=O)N(C)C(=O)[C@@H]12)C(=O)Nc1ccc(Cl)cc1 | . | . | . | . | -1% | .
COc1ccc(C(NC(=O)c2cccc(F)c2)c2ccccc2)cc1 (stereo unspecified) | -1 | ? | 1 | 14% | 16% | 4%
CN(C)c1ccc(/C=C(\C#N)C(=O)NCc2ccco2)cc1 | 50* | -10% | 85* | 0% | 3% | 146%
CCCCOc1ccc(-c2c(C#N)c(N)nc(SCC(N)=O)c2C#N)cc1 | -1 | ? | -4 | ? | 12% | ?
O=C(Cc1nc2ccccc2[nH]1)c1ccc([N+](=O)[O-])cc1 | 29* | 2.9µM* | 60* | 7% | 0% | 1.9µM*
COc1ccccc1NC(=O)CSc1nnc(-c2ccccc2)o1 | 18 | ? | 59 | -54% | 1% | .
O=c1oc2cc(OCc3ccc(C(F)(F)F)cc3)ccc2cc1-c1ccccn1 | -2 | 125% | 3 | 4% | 7% | 49%
